Hits are enriched below; roughly 3.4% of the tested compounds scored in any of these assays.
esBAF inh: blocks esBAF chromatin remodeling in mouse ES cells; Bmi1-luciferase knock-in reporter, 24 h; 100% = twice the neutral-well signal; 350,000 tested, 2% active; reporter increase, % at 12.5 µM; in the data active means activation above about 40%; inconclusive means no clear call, values can overlap the other calls;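 further: 0% = median of the plate's neutral control wells and 100% = double that signal; a rise in the Bmi1 reporter signal indicates esBAF inhibition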
Env fusion inh: HIV envelope-mediated fusion inhibition; HeLa-JRFL Env/CEM21 cell fusion, luciferase; inhibition, % at 12.3 µM; 360,000 tested, 1.1% active; AID 651610;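 active means mean replicate inhibition score of at least 50 and every replicate individually at or above 50; inconclusive means only one of the two criteria met; inactive means mean below 50 and not all replicates reaching 50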;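 further: 0% = plate neutral controls and 100% = maraviroc near 300 nM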
MITF act: increases MITF-driven TRPM1 promoter luciferase signal; activation, % at 12.5 µM; 300,000 tested, 0.75% active; SK-MEL-5 TRPM1-promoter luciferase, 24 h; % of positive control, neutral wells = 0;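 active means mean activation of at least 80% with every replicate also reaching 80%; inconclusive means mean reaches 80% but some replicate falls short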;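 further: 0% = neutral control wells and 100% = parthenolide positive control wells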
miR-122 sensor: blocks miR-122 activity in Huh7 sensor cells. Huh7 miR-122 Renilla luciferase sensor, 48 h; neutral wells = 0, positive control = 100. activation (reporter increase), % at 12.5 µM. 340,000 tested, 0.3% active. AID 602342;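 active means mean replicate activation score at least 90 and every replicate individually at or above 90; inconclusive means only one of the two criteria met; inactive means neither criterion met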;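 further: higher luciferase means less miR-122 activity so hits act as miR-122 inhibitors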
Wnt act: activators of Wnt/beta-catenin signaling; activation, % at 9.35 µM; Wnt/beta-catenin reporter cell assay, activator, plate reader; 300,000 tested, 1.2% active; in the data active means activation above about 30%, passing the limit was not always enough; inconclusive means no clear call, values can overlap the other calls;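 further: 0% = neutral control wells and 100% = positive control wells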
Ring1 derepress: de-represses Ring1 in mouse ESCs, confirming esBAF inhibition; shares compounds with esBAF inh; mouse ESC E14, Ring1 mRNA RT-qPCR fold change; fold change at 33 µM; 550 tested, under 10 active; AID 743176;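 active means Ring1 gene expression raised more than 2-fold over untreated cells in both replicates at either tested dose; inconclusive means only one replicate above 2-fold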;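 further: Ring1 transcript normalised to actin housekeeping signal by TaqMan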
Fgf4 repress: represses Fgf4 in mouse ESCs, confirming esBAF inhibition; shares compounds with esBAF inh; mouse ESC E14, Fgf4 mRNA qPCR fold change; stronger effect = lower value; Fgf4 expression fold change at 33 µM; 550 tested, 4% active;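 active means Fgf4 expression under 0.8 fold of control in both repeat measurements at one or both tested doses; inconclusive means under 0.8 fold in just a single repeat measurement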;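 further: Fgf4 transcript normalised to actin in duplex TaqMan qPCR; cells exposed to compound for 24 h before lysis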
Bmi1 derepress: confirmation of esBAF inhibitors: Bmi1 de-repression in mouse ESCs; mouse ESE14 ES cells, Bmi1 mRNA qPCR fold; stronger effect = higher value; shares compounds with esBAF inh; 550 tested, under 10 active; fold change at 33 µM; AID 743180;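 active means Bmi1 expression fold change above 6 at either tested concentration, seen in replicate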
A549 tox SP: kills or reduces viability of A549 cells; A549 cytotoxicity, plate reader; AID 743188; 550 tested, under 10 active; shares compounds with esBAF inh; cell viability change % (negative = cytotoxic), % at 25 µM, hits read low; call rule not given here
HepG2 tox SP: HepG2 cell cytotoxicity at single point; activity change, negative = inhibition, % at 25 µM; AID 743189; 550 tested, 4% active; plate reader; stronger effect = lower value; shares compounds with esBAF inh; in the data active means activity change below about -50%
HEK293 tox SP: cytotoxicity in HEK293 cells; shares compounds with esBAF inh; plate reader; activity change, negative = inhibition, % at 25 µM, hits read low; 550 tested, 3% active; AID 743190; in the data active means activity change below about -38%, passing the limit was not always enough
The depositor's hits bear a star; i = inactive; ? = inconclusive; · = no result given; [ ] = dose if it differs, or a comment.

SMILES	esBAF inh	Env fusion inh	MITF act	miR-122 sensor	Wnt act	Ring1 derepress	Fgf4 repress	Bmi1 derepress	A549 tox SP	HepG2 tox SP	HEK293 tox SP
CCC(=O)c1ccc(N2CCCCCC2)c(F)c1	74*	·	54	0	·	1.1	1.1	1.3	-17	20	-15
Fc1ccccc1NC(=S)N1CCC(c2ccccc2)C1 (stereo unspecified)	82*	-49	109*	4	48*	1.2	0.98	1.5	-14	3	-19
CC(=O)N(/N=C1\Sc2ccccc2C1=O)c1ccccc1	81*	·	·	27	·	1.1	·	1.2	-3	-1	-12
Cc1ccc(-c2nc3ccc(Cl)cn3c2Cc2ccccc2C(F)(F)F)cc1	2	-90	·	12	26	·	·	·	·	·	·
C[C@@H]1CN([C@@H](C)CO)S(=O)(=O)c2ccc(C3=CCCC3)cc2O[C@@H]1CN(C)CC1CCOCC1	-2	-4[16.7 µM]	·	·	·	·	·	·	·	·	·
Cc1nc(-c2ccccc2)nc2[nH]ccc(=O)c12	64*	-210	·	5	27	2.2*	?	1.9	-6	-37	-10
COc1cccc(C(=O)Nc2cccc(NC(=O)c3ccccc3Cl)c2)c1	17	19	·	-5	-3	·	·	·	·	·	·
COc1cc(Cl)c(C)cc1NC(=O)c1cccc(OC)c1OC	57*	-34	59	4	12	1.3	0.86	1.6	3	12	-12
C[C@@H]1CN([C@H](C)CO)C(=O)c2cc(NC(=O)C3CCCCC3)ccc2O[C@@H](C)CCCCO[C@@H]1CN(C)S(C)(=O)=O	-4	4[16.7 µM]	·	0[16.7 µM]	·	·	·	·	·	·	·
CC(C)c1ccc(CNc2ncccn2)cc1	55*	-82	·	1	11	1.2	0.83	1.7	-7	-16	-11
COc1ccc(NC(=O)O/N=C/c2ccccc2)cc1	53*	-68	75	-2	39*	1	?	1.7	-9	-34	-9
COC(=O)[C@@H]1[C@@H](CO)[C@@H]2Cn3c(ccc(C4=CCCC4)c3=O)[C@@H]2N1C(=O)C1CCC1	-3	·	·	2[16.7 µM]	·	·	·	·	·	·	·
C[C@H]1CN([C@@H](C)CO)C(=O)c2cc(C#Cc3ccccc3)cnc2O[C@@H]1CN(C)C(=O)CN(C)C	-2	15[16.7 µM]	·	-4[16.7 µM]	·	·	·	·	·	·	·
COc1ccc(-n2ncc3c(NCC(C)C)ncnc32)cc1	·	·	0	-3	·	·	·	·	·	·	·
COc1cc(Cl)ccc1OCc1cc(C(=O)N(C)Cc2cccc3cnccc23)no1	71*	-15	45	-5	11	1.2	1.1	1.5	-7	-13	-31
Cc1cc(=O)n(CC(=O)O)c2ccccc12	·	-2	4	·	0	·	·	·	·	·	·
CC(=O)Oc1ccc(-c2csc(Nc3ccc(Cl)cn3)n2)cc1	59*	-18	·	-7	8	1.4	0.9	1.7	-9	-12	-1
O=C(Nc1nccs1)c1cc(S(=O)(=O)N2CCCCC2)ccc1Cl	-2	·	-4	-8	·	·	·	·	·	·	·
CC(=O)c1ccc(NC(=O)C2CC(=O)N(Cc3ccccc3)C2)cc1 (stereo unspecified)	56*	-80	60	-3	·	1.4	0.96	1.5	-11	-19	-11
COc1ccccc1NC(=O)N[C@@H]1CC[C@H](CC(=O)N[C@H](C)c2ccccc2)O[C@H]1CO	-1	?	·	·	·	·	·	·	·	·	·
Cc1ccc(NC(=O)c2c(C(F)(F)F)nn(C)c2SCc2ccc(Cl)cc2)cc1C	14	54	16	3	0	·	·	·	·	·	·
